Activity calls are given as the source filed them. No rule for the calls is given here.

These results are taken from PubChem BioAssay (NCATS).
Potency is read from the fitted curve at half-maximal effect.

In the assay the test system is HIV-1 nucleocapsid protein NCp7 (binding to TG oligonucleotide). In words: HIV Nucleocapsid (AID 346).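 Also: potency is for inhibitors that block NC binding and lower polarization.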 The note with it: HIV-1 NC / fluorescein-TGTGTGTG probe, fluorescence polarization. The essentials:
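Inhibition of nucleocapsid binding to single-stranded 5'-TGTGTGTG probe (10 nM) was measured by fluorescence polarization after 1 hr at room temperature with 100 nM protein under high-salt, zinc-containing, reducing conditions.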
On the technique in general: In fluorescence polarisation assays a small probe gives low polarisation when free and higher when bound to something large.
Regarding `COc1ccc(CNc2ncncc2-c2cccnc2)c(OC)c1`, the Potency was > 20 µM (inactive).
The figure for `Cc1noc(C)c1C(=O)N1CCC[C@@]2(CCN(c3ccccc3)C2)C1` is > 20 µM (inactive).
The figure for `Cc1ccccc1-c1nc(N(C)Cc2ccco2)c2ccccc2n1` is > 20 µM (inactive); for `O=C(c1cccc(F)c1)N1CCC2(CC1)CCN(c1ccc(-c3ccccc3)cc1)CC2` it is > 20 µM (inactive); for `COc1ccc(-c2nc3cnc(N4CCNCC4)nc3n(-c3ccccc3)c2=O)cc1` it is > 20 µM (inactive).
Turning to `c1cncc(-c2cncnc2NCc2cccs2)c1`, the Potency is > 20 µM (inactive).
The figure for `COc1ccc(C(=O)N2CCC3(CCN(C(=O)Nc4ccccc4)CC3)CC2)cc1` is > 20 µM (inactive); for `COc1ccccc1CNc1ncnc2ccc(-c3ccoc3)cc12` it is > 20 µM (inactive).
With `CN(Cc1ccco1)c1nc(-c2ccc3c(c2)OCO3)nc2ccccc12`, the Potency is > 20 µM (inactive).
In the case of `O=c1c(-c2cc(F)cc(F)c2)nc2cnc(N3CCOCC3)nc2n1CCc1ccccc1`, the Potency is > 20 µM (inactive).
With `COCC(=O)N1CCC2(CCCN(Cc3nccs3)C2)CC1`, the Potency is > 20 µM (inactive).
For the compound `O=C(Nc1cccc(F)c1)N1CC2(CCN(C(=O)c3csnn3)CC2)C1`, the Potency is > 20 µM (inactive).
Next, `COc1ccc(-c2nc3cnc(OC)nc3n(Cc3ccc(F)cc3)c2=O)cc1`: > 20 µM (inactive); `Cc1noc(C)c1-c1nc(Nc2ccc(F)cc2)c2ccccc2n1`: > 20 µM (inactive).
Turning to `O=C(c1ccncc1)N1CCC2(CCCN(c3ccccn3)C2)CC1`, the Potency is > 20 µM (inactive).
